Assay results taken from PubChem BioAssay AID1566 (Sanford-Burnham Center for Chemical Genomics, 2009).
The whole screen tested about 290,000 compounds, of which about 1,800 (0.62%) were called active. No stated cut-off is given here; in the data, active means inhibition above about 50%; inactive means the rest. The list comes from a sample in which actives are over-represented; it also holds similar structures and randomly drawn compounds.

Test: inhibition of NOD2-driven NF-kB reporter – cell-based, luminescence, uHTS, HEK293 (AID 1566)
Conditions: HEK293 NOD2/NF-kB luciferase reporter, at 4 µM, active compounds read high

inhibition, inactive:
COC(=O)C1=C(C)NC(C)=C(C(=O)OC)C1c1ccccn1 2.3%, CCCCc1c(C)nc2ccc(Br)cc2c1SCCC#N 18%, CC1=C(C(=O)OCc2ccccc2)C(c2cccc([N+](=O)[O-])c2)NC(=O)N1CCCCCC(=O)O (stereo not drawn) 10.6%, CCN=C1S/C(=C\c2ccc(-c3cccc(C(=O)O)c3)o2)C(=O)N1CC -81.2%, Nn1cnnc1SCC(=O)Nc1ccc(C2CCCCC2)cc1 -14.6%, O=C(CN(Cc1cccs1)C(=O)CNS(=O)(=O)c1ccccc1)NC1CCCC1 9.3%, CN1CCN(C(=O)/C=C/c2c(F)cccc2Cl)CC1 9.9%, CCC(=O)N1CCc2cc(S(=O)(=O)CCC(=O)NC(C)CC)ccc21 (stereo not drawn) 10.4%, COc1ccc(CN(Cc2nc3ccccc3c(=O)[nH]2)C(=O)c2ccco2)cc1 6.4%, COc1cc(C(=O)NCc2ccc(-c3nc4ccccc4s3)cc2)cc(OC)c1OC -72.3%, c1cc[n+](CCCC[n+]2ccccc2)cc1 7.6%, Nc1ncc(-c2ccccc2)c(-c2ccc(OCc3ccccc3)cc2O)n1 13.4%, CC(=O)Nc1ccccc1OCC(=O)N(Cc1ccccc1)C(C)C 19.2%, CN(Cc1cn[nH]c1-c1ccc2c(c1)OCO2)C1CCOCC1 10.5%, Cn1nccc1C(=O)NC1CCCc2c1cnn2-c1cc(F)cc(F)c1 (stereo not drawn) 30.4%, O=C(N/C(=C\c1cccnc1)C(=O)N1CCCCC1)c1cccc(Br)c1 0.3%, COC(=O)CCn1nnc(-c2cccs2)n1 6.8%, COc1ccccc1NS(=O)(=O)c1cc(NC(=O)c2cc3ccccc3oc2=O)ccc1C -25.3%, O=C(N/N=C/c1cn(-c2ccccc2)nc1-c1cccnc1)c1cccnc1 7.5%, COc1ccc(-n2c(=O)c(CCC(=O)N(C)Cc3ccccc3C)nc3ccccc32)cc1 0.2%, CCN(CC)S(=O)(=O)c1cc(NC(=O)[C@@H](NC(N)=O)C(C)C)ccc1C 6.6%, CCCCn1c(-c2nn(C)c(C)c2Cl)n[nH]c1=S 19.7%, O=C(O)c1ccc(/C=C2\CCCc3c2nc2ccccc2c3C(=O)O)cc1 8.2%, CCN(CC)CCCNc1ncnc2ccccc12 9.5%, CC1CCN(C(=S)c2cn(Cc3ccccc3F)c3ccccc23)CC1 10.5%, O=C(N/N=C/c1cc([N+](=O)[O-])ccc1O)C12CC3CC(CC(C3)C1)C2 15%, CC(=O)N[C@@H](C)c1nc2ccccc2n1CCCN1CCN(c2nc(-c3ccc(C)cc3)cs2)CC1 44.3%, COc1ccc(C(=O)CSc2cc(C)nc3nc(C)nn23)cc1OC 14%, S=C(Nc1cc(Cl)ccc1Cl)Nn1cnnc1 16.1%, CCOC(=O)c1sc2ccccc2c1OC(=O)c1ccccc1 27.7%, COc1ccc(S(=O)(=O)Nc2nc3ccccc3nc2Nc2ccc3c(c2)OCO3)cc1 25.7%, O=C(CCl)Nc1cccc(Oc2cnccn2)c1 -47.8%, CC(=O)Nc1ccc(S(=O)(=O)Nc2nc3ccccc3nc2N2CCCC2)cc1 -6%, O=C(c1cnccn1)N1CCc2c([nH]c3ccccc23)C1c1cccc(Cl)c1 (stereo not drawn) -198%, S=C(NCc1ccccc1)Nc1cccc2ccccc12 3.3%, CN(C)S(=O)(=O)c1cccc(NC(=O)c2cnccn2)c1 6.9%, CCN(CC)C(=O)C1CCCN(Cc2ccccc2)C1 (stereo not drawn) -6.7%, COc1ccc(S(=O)(=O)N(C)c2ccc(C(=O)N3CCN(c4ccccc4)CC3)cc2)cc1OC 7.6%, COc1cc(OC)c(OC)cc1/C=C1\CCC(C2CCCC2)C1=O (stereo not drawn) 27%, O=C(Nc1ccc(C(=O)N2CCOCC2)cc1)c1cccc(Br)c1 8%, COc1ccc(-n2c(-c3ccc(Br)cc3)c[n+]3c2CCc2ccccc2-3)cc1 31.4%, O=C(NCCn1ccc2ccccc21)c1ccc(S(=O)(=O)N2CCCCC2)cc1 -4.3%, CC1=C(C)C(=O)C(N2CCOCC2)=CC1=O 12.8%, Cc1cc(-c2ccccc2)nc(Cl)c1C#N 17.2%, O=[N+]([O-])c1cccc(-c2cc(C(F)(F)F)n3nc(-c4ccccc4)cc3n2)c1 26.1%, CC(=O)N(c1ccccc1)C1CCCC1 16.4%, COc1ccc(CC(=O)Nc2cccnc2)cc1 -3%, COc1cccc(OC)c1C(=O)Nc1ccc(N2CCN(C(=O)c3ccco3)CC2)cc1 0.8%, CCOc1ccccc1C(=O)N1CCN(c2cccc(Cl)c2)CC1 -14%, Oc1ccc2ccccc2c1/C=N/c1nccs1 -2.7%, Cc1cccc(C(=O)NC(=S)Nc2ccc(N3CCOCC3)cc2)c1 7.7%, O=C(OCc1nc2ccccc2s1)c1cc2ccccc2oc1=O -0.9%

inhibition, active:
Brc1ccc2ncnc(NCc3ccccc3)c2c1 79%, O=C(O)c1ccc(N/N=C/c2ccc3c(c2)OCO3)cc1 66.8%, COc1ccc(-c2nc(-c3ccccn3)no2)cc1 84%, COc1cccc(/C=N/Nc2ccc(C(=O)O)cc2)c1O 82.8%, CCC(=O)NC(c1ccc(C)cc1)c1ccc2cccnc2c1O (stereo not drawn) 70%, C=C(C)COc1ccc2c(C)c(CC(=O)N3C[C@H]4C[C@@H](C3)c3cccc(=O)n3C4)c(=O)oc2c1C 51.9%
